Bioassay records: PubChem, National Center for Advancing Translational Sciences (NCATS)
Pf Dd2 growth – Plasmodium falciparum Dd2 growth inhibition; AID 1347417; Potency, µM (top dose mostly 28.9 µM), for inactives: top-dose activity, negative = inhibition, hits mostly inhibitors; 120,000 tested, 4.3% active; P. falciparum Dd2 growth, SYBR Green, 72 h; active means well fitted inhibition curve with a large enough effect;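 further: plate controls were DMSO vehicle for no effect and reference drug for full effect; nearly all actives have a fitted effect of over 65% in size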
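Readout: SYBR Green fluorescence, 485 nm excitation, 535 nm emission, after ~16 h lysis at 37C. Before that, Dd2-infected red cells (2.5% hematocrit) grew 72 h with compound, 29 uM top final concentration.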
* = called active by the depositor; i = inactive; [ ] = another dose, or the depositor's remark. This excerpt belongs to a sample that is enriched for hits. Potency means the concentration at half of the fitted maximal effect.

SMILES	Pf Dd2 growth
C=CCNC(=O)CC1CCCN(c2cnn(CC)c(=O)c2)C1 (configuration not stated)	21%
COc1ccc(-n2nc(C3CCN(C(=O)c4ccccc4)CC3)[nH]c2=O)cc1	-21%
CCN1c2cc(C(=O)Nc3cc(C)ccc3OC)ccc2C(=O)N2CCCCCC21 (configuration not stated)	6.3µM*
CC(=O)N1C[C@@H](CN(C)C)[C@H](NS(=O)(=O)c2cccc(C#N)c2)C1	7%
O=C(OCc1ccccc1)N1CCOCC12CCN(Cc1ccncc1)CC2	-19%[44.1 µM]
O=C(c1ccc(C(F)(F)F)cc1)N1CCC2(CC1)C(=NC1CCCC1)NC(=O)N2c1cccnc1	2%
COc1ccc(CC(=O)N2CC[C@@H](CC(=O)O)[C@@H](CCN3CCC(C(N)=O)CC3)C2)cc1	57%
CCOc1ccc(CN2CCN(c3nc(C)cc(NC)n3)CC2CCO)cc1 (configuration not stated)	-19%
Cc1ccc(-c2noc([C@@H]3Cc4nc[nH]c4CN3C(=O)CCC(=O)O)n2)cc1	-15%[44.1 µM]
CN1CCC(N2CCN(S(=O)(=O)c3ccccc3C(F)(F)F)CC2)C1=O (configuration not stated)	-15%
CC1=C[C@@H](CC#N)[C@H](C(C)C)C[C@H]1CC(=O)NCc1ccccc1	i
Cc1cccc(C(=O)Nc2sc3c(c2C(=O)Nc2ccccc2)CCC3)c1	33%
COCc1nc2nc(-c3ccccc3)c(-c3ccc(OC)cc3)cc2n1C	i
Brc1ccc(CN2CCC(c3nc4ncccc4[nH]3)C2)cc1 (configuration not stated)	-26%
Cc1cc(C)c([S+](=O)([O-])c2nnn3c2nc(NCc2ccncc2)c2ccccc23)c(C)c1	2.2µM*
O=C1c2c(nc(COc3cccc(Cl)c3)n2Cc2ccccc2)NCCN1CCOc1ccccc1	-22%
CN1CCN(CC(O)COc2ccc(CN3CC(c4ccccn4)C3)cc2)CC1 (configuration not stated)	32%
Cc1cnc(C2CCC2)n1C1CCN(C(=O)C2(c3ccccc3)CC2)CC1	13µM*
Cc1nc2cccnc2n1CC1CCCN(S(=O)(=O)c2ccc(C(C)C)cc2)C1 (configuration not stated)	i
CNC(=O)N1CCCC(Cc2ncc(C)n2C(C)C)C1 (configuration not stated)	-12%
Cc1ccc(NC(=O)NC[C@H]2O[C@@H](CC(=O)NCCN3CCOCC3)[C@H](O)[C@@H]2O)cc1	-12%
CNC(=O)c1cc(S(=O)(=O)N2CCc3c(nc[nH]c3=O)C2)cs1	-3%
CN1[C@@H](CCC(=O)NCc2ccccc2)CNC(=O)[C@@H]2[C@H]1CCN2C1CCOCC1	20%[44.1 µM]
CC(=O)N1CC(CO)C2(CCN(C(=O)c3cccc(Br)c3)CC2)C1 (configuration not stated)	30%
CN(C)c1nc2c(c(=O)[nH]1)CCN(Cc1ccccc1)CC2	17%[5.79 µM]
SMILES	Pf Dd2 growth
CCOc1cccc(CN2CCCC(COc3ccccc3C(=O)NC(C)C)C2)c1 (configuration not stated)	-10%
CC(=O)c1ccc(NC(=O)CC2Nc3cc(C)c(C)cc3NC2=O)cc1 (configuration not stated)	5µM*
Cn1cccc1CN1CC2(C1)NC(=O)c1ccccc1O2	i
O=C([C@@H]1C[C@H](F)CN1C(=O)c1cccs1)N1CCOCC1	35%
C=CCNC(=O)C(NC(=O)c1ccc(OC)cc1)C1CCN(C(=O)c2cccc(F)c2)CC1 (configuration not stated)	i
CC(C)(C)C(=O)N1CC[C@H]2CC(=O)N(C3CCCCC3)CC[C@H]2C1	i
N#Cc1ccc(C(=O)NC2CCc3n[nH]c(=O)n3CC2)cc1 (configuration not stated)	i
COc1cccc(CN2C(=O)c3ccccc3Sc3ccc(C(=O)NCCc4ccc(Cl)cc4)cc32)c1	11µM*
COc1ccc(-c2ccc3ncc(Nc4ccnc(N5CCOCC5)c4)n3n2)cc1OC	-1%[44.1 µM]
COC(=O)[C@H](Cc1ccc(OC)cc1)NC(=O)[C@H]1CN(C(=O)c2cccnc2)CCN1C(C)=O	i
COc1ccccc1CC(=O)N1CCCc2ncc(C(=O)N3CCCC[C@@H]3c3ccccc3)cc21	11µM*
Cc1c(C(=O)N2CCCCC2)c(S(=O)(=O)NCc2ccc(N(C)C)cc2)c(C)n1C	-17%
CC1(C(=O)Nc2ccc(F)cc2)CN(Cc2ccccc2)Cc2ccc(N3CCOCC3)nc21 (configuration not stated)	6.3µM*
CN(CC1CCOCC1)C(=O)Cc1cccc(Cl)c1	5%
COc1ccc(CN2C[C@@H](F)[C@@H](OCc3nc4ncccc4[nH]3)C2)cc1	-14%[44.1 µM]
Cc1nc(N2CCC(C(=O)NCC3CCCCC3)CC2)cc(C(F)(F)F)n1	-19%
CCNC(=O)Cc1ccc(N(Cc2ccc(C)cc2)C(=O)c2ccco2)cc1	i
O=C1CO[C@H]2CCN(Cc3cccc(OC(F)(F)F)c3)CC[C@@H]2N1Cc1c[nH]c2ccccc12	7.9µM*
c1ccc(-c2nnc3ccc(NCc4cccs4)nn23)nc1	i
O=C(NCC1CC1)c1cn(C2CN(C(=O)Nc3ccccc3F)C2)nn1	22%
O=C(Nc1ccc(O)c(-c2nc3ccccc3o2)c1)c1sc2ccccc2c1Cl	0%
O=C(CC(F)(F)F)N1CCC(N2C(=O)C3(CCCC3)C2c2ccccc2)CC1 (configuration not stated)	6.3µM*
CC(C(=O)NC1CC1)[C@@H]1CC[C@@]2(C)CC[C@H](NC(=O)Nc3cccc(F)c3)[C@@H](C)[C@@H]2[C@H]1O (some centres not stated)	-24%
Cc1ccc(C(=O)N2CCCC(c3nn(-c4ccccc4)c(=O)[nH]3)C2)cc1 (configuration not stated)	i
CC(=O)N1CCCN(C(=O)[C@@H]2Cc3cn(C)c4cccc(c34)[C@H](CC(C)C)N2)CC1	-6%[44.1 µM]
SMILES	Pf Dd2 growth
CN1C(=O)[C@@H]2C[C@@H](CN2Cc2ccc3ccccc3n2)Oc2ccccc21	i
CC(C)Cc1cc(Cn2cc(-c3cncnc3)nn2)no1	6%
CC(C)c1cccc(-c2cc(NCc3ccccn3)nc3[nH]ccc23)n1	8.9µM*
O=C(NCc1ccc(OC(F)(F)F)cc1)N1CCCC(Cn2cnc3cccnc32)C1 (configuration not stated)	7.1µM*
CC(C)CNC(=O)CN1CN(c2ccccc2)C2(CCN(C(=O)NC3CCCCC3)CC2)C1=O	1.6µM*
COCc1nnc2n1CCC(NC(=O)c1n[nH]c3ccccc13)CC2 (configuration not stated)	12%
COc1ccc(-c2cc3ncc(C(=O)c4cc([N+](=O)[O-])ccc4O)cn3n2)cc1	-4%
NC(=O)[C@@H]1C[C@H](Oc2cccnc2)CN1S(=O)(=O)c1cccc(F)c1	10%
CCCNC(=O)CC(c1ccccc1OC)c1c[nH]c2c(CC)cccc12 (configuration not stated)	i
COc1ccc2[nH]cc(CCNC(=O)c3cnn(-c4ccc(C)cc4)c3C3CCN(C(=O)OC(C)(C)C)CC3)c2c1	3.2µM*
COc1cccc(-c2ccc(NC(=O)C3CCCN3Cc3cnn(C)c3)cc2)c1 (configuration not stated)	-23%
COc1nccc(N2CCC(CC(=O)N3CCCC3)CC2)n1	22%
COC1C(=O)N(C2CCN(C(=O)c3cnccn3)CC2)C12CCOCC2 (configuration not stated)	1%
CCN1C(=O)Cc2cc(C(=O)NCc3ccc(F)cc3)ccc21	i
CC(C)c1ccc(CC(=O)N2CCCc3ncc(C(=O)Nc4ccc5[nH]ccc5c4)cc32)cc1	-12%
Cc1cc(C(=O)N2CCC3(CC2)N=C(CC(C)C)NC3=O)c(C)o1	-13%
